Assay [1] can be described thus: qHTS assay for small molecule activators of the p53 signaling pathway (AID 651743; active = well fitted activation curve with a large enough effect in the signal ratio, not every such curve was filed as active; the % refers to the signal ratio; also: potency is read from the fitted curve at half-maximal effect; as to activation: % of control where 0% means no effect). To be noted: HCT-116 p53RE-bla, beta-lactamase FRET ratio, 16 h; activation: active compounds read high. The essentials:
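p53RE-bla HCT-116 cells carrying a beta-lactamase reporter under p53 response elements were exposed to compounds for 16 hours at 37 C. Reporter activity read as fluorescence after 2 hours at room temperature with LiveBLAzer B/G FRET substrate.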

The nature of assay [2]: qHTS assay for small molecule activators of the nuclear factor-kappa B (NF-kB) signaling pathway (AID 651749; active = well fitted activation curve with a large enough effect in the signal ratio; the % refers to the signal ratio; also: % of control where 0% means no effect). To be noted: NF-kB-bla ME-180 cells, beta-lactamase FRET ratio, 16 h; active compounds read high. The method, boiled down: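 NF-kB-bla ME-180 cells carrying a beta-lactamase reporter under an NF-kB response element, 2,000 cells/well, exposed to compound for 16 hr at 37C; FRET-based beta-lactamase fluorescence read-out of pathway activation.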

The nature of assay [3]: qHTS assay for environmental chemicals that activate the Aryl hydrocarbon Receptor (AhR) signaling pathway (AID 651777). Also: % of control where 0% means no effect; nearly all actives have a fitted effect of over 15% in size. To be noted: 1A2-DRE human hepatoma cells, luciferase, 24 h; active compounds read high. The essentials:
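Luminescence read-out: One-Glo added for 30 min at RT after 24 hr compound treatment (37 C, 5% CO2) of human hepatoma cells expressing a DRE/CYP1A2 promoter–luciferase reporter; increased signal indicates AhR activation.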
(In qHTS, concentration-response curves come from the screen itself.)

In assay [4] the target is Peroxisome proliferator-activated receptor alpha (Homo sapiens) (UniProt Q07869). The assay is described as follows: qHTS assay for small molecule agonists of the peroxisome proliferator-activated receptor alpha (PPARalpha) signaling pathway (AID 651778). Also: % of control where 0% means no effect. Particulars: PathHunter PPARalpha complementation, chemiluminescence, 6 h; active compounds read high. The method, boiled down:
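Enzyme-fragment complementation assay in which ligand-bound PPARalpha translocates and forms an active enzyme that generates chemiluminescence. Cells were plated overnight, exposed to compound for 6 hr at 37 C, and then given detection reagent for 60 min at room temperature.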

Assay [5] in a line: qHTS assay for small molecule disruptors of the mitochondrial membrane potential - 1 hr assay (AID 651754; calls by dose curve; also: % is scaled to controls: 0 for no effect and ±100 for the full control effect; nearly all actives have a fitted effect of over 35% in size). To be noted: series mostly up to 92.2 µM. The method, boiled down:
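HepG2 cells, attached overnight, were exposed to compound for 1 hr at 37C, then stained 30 min with a potentiometric dye. Ratio of red aggregate (590nm) to green monomer (535nm) fluorescence reports membrane potential; collapse shifts signal toward green.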

Assay [6] can be described thus: qHTS assay for small molecule disruptors of the mitochondrial membrane potential - 5 hr assay (AID 651755; calls by dose curve; also: % is scaled to controls: 0 for no effect and ±100 for the full control effect; nearly all actives have a fitted effect of over 40% in size). Particulars: JC-1-type ratio dye; series mostly up to 92.2 µM. The essentials:
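HepG2 cells (2,000/well), attached overnight, exposed to compound 5 hr at 37C, then Mito-MPS dye 30 min. Fluorescence read for monomers (490/535 nm) and aggregates (540/590 nm).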

A short description of assay [7]: qHTS assay to identify small molecules that stimulate interleukin-8 (IL-8) secretion (AID 651758; active = well fitted activation curve with a large enough effect in the signal ratio; the % refers to the signal ratio; also: 0% is about no effect). To be noted: HTRF ratio (665/615); series mostly up to 92.2 µM. The method, boiled down:
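THP-1 cells (2000/well) exposed to compound 16 h at 37 C; secreted IL-8 then detected by HTRF with cryptate- and XL665-labelled anti-IL-8 antibody pair after 1-3 h at room temperature.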

In assay [8] the target is Nuclear receptor ROR-gamma (Homo sapiens) (UniProt P51449). The assay is described as follows: qHTS assay for small molecule antagonists of the retinoid-related orphan receptor gamma (ROR-gamma) signaling pathway (AID 651802).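 Also: luciferase reporter luminescence driven by ROR response element; % is scaled to controls: 0 for no effect and ±100 for the full control effect; nearly all actives have a fitted effect of over 60% in size.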 Particulars: ROR-gamma antagonist cell reporter assay; series mostly up to 92.2 µM. The essentials: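 CHO cells with TET-inducible ROR-gamma and RORE-luciferase reporter, dosed then doxycycline-induced. After 16 h at 37C, One-Glo luminescence read; decreased signal indicates antagonism.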

The target in assay [9] is Tyrosine-protein kinase Yes (Homo sapiens) (UniProt P07947). The assay can be described thus: qHTS for small molecule inhibitors of Yes1 kinase: Primary Screen (AID 686947). Also: nearly all actives have a fitted effect of over 60% in size. Also: potency is read from the fitted curve at half-maximal effect. Particulars: Yes1 kinase biochemical qHTS inhibition; series mostly up to 76.9 µM. The essentials:
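Yes1 (4 nM) preincubated 20 min with compound, then 60 min room-temperature reaction with 0.1 mM ATP and 0.3 mg/mL poly(E4Y) in pH 7.5 Tris, 10 mM MgCl2. ADP measured by ADP-Glo luminescence, normalised to enzyme/no-enzyme controls.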

For assay [10], the target named is Tumor necrosis factor (Homo sapiens) (UniProt P01375). The assay is described as follows: qHTS assay to identify small molecules that stimulate Tumor Necrosis Factor-alpha (TNF-alpha) secretion (AID 651757; active = well fitted curve in the direction sought with a large enough effect in the signal ratio; the % refers to the signal ratio; also: 0% is about no effect). Particulars: Human cells, HTRF 665/615 ratio; series mostly up to 92.2 µM. The essentials:
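THP-1 cells (3000/well) exposed to compounds 17 hrs at 37 C. Secreted TNF-alpha detected by HTRF with cryptate- and XL665-labeled anti-TNF-alpha antibodies after 3 hr at room temperature.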

Values joined by “and” are separate entries in the source; they are usually repeats but may differ in a detail not shown here. Equal values may be shown once. Unmarked numbers belong to inactive results. Results filed as inconclusive are left out. Active and inactive are the calls of the source. Unless noted, calls follow the shape of the dose curve; as a rule, active = well fitted curve in the direction sought with a large enough effect; inconclusive = small, poorly fitted or top-dose-only effect, or another doubt; inactive = no such curve, though single readings can be large; an effect the other way counts as inactive or inconclusive.

Sequence of Tumor necrosis factor (Homo sapiens) (P01375 whole entry, looked up): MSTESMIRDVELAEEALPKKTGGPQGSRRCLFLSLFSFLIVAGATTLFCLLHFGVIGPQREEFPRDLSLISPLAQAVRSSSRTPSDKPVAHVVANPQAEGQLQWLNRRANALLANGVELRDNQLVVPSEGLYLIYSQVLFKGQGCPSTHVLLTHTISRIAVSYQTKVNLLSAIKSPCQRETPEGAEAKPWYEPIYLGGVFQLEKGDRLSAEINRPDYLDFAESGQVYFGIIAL
Sequence of Peroxisome proliferator-activated receptor alpha (Homo sapiens) (Q07869 whole entry, looked up, the tested form may be a part): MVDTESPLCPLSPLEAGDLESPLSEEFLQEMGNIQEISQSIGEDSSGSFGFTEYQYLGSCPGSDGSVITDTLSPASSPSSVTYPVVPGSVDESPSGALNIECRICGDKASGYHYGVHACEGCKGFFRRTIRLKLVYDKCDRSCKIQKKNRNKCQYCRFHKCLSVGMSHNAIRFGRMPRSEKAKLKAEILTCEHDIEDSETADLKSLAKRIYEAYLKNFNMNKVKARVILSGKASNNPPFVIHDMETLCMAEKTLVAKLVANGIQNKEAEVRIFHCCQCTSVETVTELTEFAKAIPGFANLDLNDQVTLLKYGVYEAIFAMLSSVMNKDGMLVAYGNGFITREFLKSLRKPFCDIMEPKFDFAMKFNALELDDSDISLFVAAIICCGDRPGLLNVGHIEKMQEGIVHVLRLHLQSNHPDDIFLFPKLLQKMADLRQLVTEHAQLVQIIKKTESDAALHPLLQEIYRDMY
Sequence of Nuclear receptor ROR-gamma (Homo sapiens) (P51449 whole entry, looked up): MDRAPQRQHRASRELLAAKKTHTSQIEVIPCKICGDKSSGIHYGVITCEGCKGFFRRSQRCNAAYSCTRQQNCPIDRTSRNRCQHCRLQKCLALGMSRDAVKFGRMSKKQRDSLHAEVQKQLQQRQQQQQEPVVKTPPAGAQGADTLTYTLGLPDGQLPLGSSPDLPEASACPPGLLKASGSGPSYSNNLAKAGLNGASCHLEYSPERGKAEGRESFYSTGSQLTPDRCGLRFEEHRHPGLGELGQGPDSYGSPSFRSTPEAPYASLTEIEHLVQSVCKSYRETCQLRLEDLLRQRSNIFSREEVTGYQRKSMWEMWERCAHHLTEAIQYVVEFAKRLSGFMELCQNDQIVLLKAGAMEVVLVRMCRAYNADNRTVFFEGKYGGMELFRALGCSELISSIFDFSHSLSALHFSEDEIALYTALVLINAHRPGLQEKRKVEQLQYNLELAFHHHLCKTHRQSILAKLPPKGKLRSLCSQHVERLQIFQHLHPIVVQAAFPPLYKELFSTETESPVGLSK
Sequence of Tyrosine-protein kinase Yes (Homo sapiens) (P07947 whole entry, looked up): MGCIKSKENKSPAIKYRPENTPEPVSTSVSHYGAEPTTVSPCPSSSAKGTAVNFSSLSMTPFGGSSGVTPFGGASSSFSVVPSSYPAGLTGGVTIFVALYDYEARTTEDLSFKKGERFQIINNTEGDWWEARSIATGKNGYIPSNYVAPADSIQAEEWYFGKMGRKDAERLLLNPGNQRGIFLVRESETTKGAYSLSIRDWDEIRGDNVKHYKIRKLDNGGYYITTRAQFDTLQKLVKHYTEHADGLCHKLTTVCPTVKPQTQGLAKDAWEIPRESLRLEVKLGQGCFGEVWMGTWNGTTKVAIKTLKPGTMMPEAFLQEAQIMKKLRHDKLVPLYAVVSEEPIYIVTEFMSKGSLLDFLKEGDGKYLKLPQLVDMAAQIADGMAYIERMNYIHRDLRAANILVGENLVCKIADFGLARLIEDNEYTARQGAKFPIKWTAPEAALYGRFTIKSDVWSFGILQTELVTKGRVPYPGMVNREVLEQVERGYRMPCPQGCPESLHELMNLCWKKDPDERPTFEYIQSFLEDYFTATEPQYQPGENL

`Cc1[nH]c(=O)c(C#N)cc1-c1ccncc1`: the values for the activation in assay [1], in assay [2] and in assay [3] were -6.25%, -0.647% and 0.896%, respectively. Also, in assay [4], the max response was 0.228%.

Take `NS(=O)(=O)c1cc2c(cc1Cl)NC=NS2(=O)=O`: the activation is -2.13% in [1], -0.0978% in [2] and -1.42% in [3]. Further, the compound was classed as inactive in assay [5], in assay [6], in assay [7] and in assay [8]. For the same compound, the max response in [4] is -1.54%.

On to `CCCc1nn(C)c2c(=O)[nH]c(-c3cc(S(=O)(=O)N4CCN(C)CC4)ccc3OCC)nc12`, for which the Potency entry in assay [9] is “inactive”.

As to `Cc1c(C)c2c(c(C)c1O)CCC(C)(COc1ccc(CC3SC(=O)NC3=O)cc1)O2` (stereo not given), the activation in assay [2] is -3.91%; in assay [3], 5.68%. The max response in [4] is 1.07%. Besides, the Potency result in assay [9] is “inactive”.

Regarding `COc1ccccc1[C@H](c1cccc2ccccc12)[C@@](C)(C#N)C(=O)N1CCC(c2cccc(C(F)(F)F)c2)CC1`, the Potency entry in assay [9] is “inactive”.

Regarding `Oc1cccc(-c2nc(N3CCOCC3)c3oc4ncccc4c3n2)c1`, the Potency result in assay [9] is “inactive”.

As for `CCOc1cc(N2CCC(O)CC2)ccc1Nc1ncc2c(n1)N(C)c1ccccc1C(=O)N2C`, in assay [9], the Potency entry was “inactive”.

In the case of `NC(=O)c1cnccn1`, the activation in [1] is 0.545% and -2.21%; in assay [2], -0.539% and -2.05%; in assay [3], -0.771% and 0.812%. The result in assay [10] and in assay [8] was inactive. Also, the max response in [4] was -0.88% and -1.97%.

`COc1ccc2nc(S(=O)Cc3ncc(C)c(OC)c3C)[nH]c2c1` (stereo not given): the activation in [2] was -0.714%. Further, the max response in [4] was 6.65%. In addition, the Potency entry in [9] is “inactive”.

Take `O=C(NOC[C@H](O)CO)c1ccc(F)c(F)c1Nc1ccc(I)cc1F`: the Potency entry in [9] is “inactive”.

Turning to `Cn1cnc([N+](=O)[O-])c1Sc1ncnc2nc[nH]c12`, the Potency in assay [1] is 25.1 µM (active) and 28.2 µM (active). Also, the activation in assay [2] was -1.21% and -0.92%; in assay [3], -4.71% and -5.39%. Further, the max response in assay [4] was -2.81% and -2.18%.

As to `CC(C)(Sc1ccc(CCN(CCCCC2CCCCC2)C(=O)NC2CCCCC2)cc1)C(=O)O`, the activation in assay [2] is 7.6%; in [3], 0.388%.

For the compound `COc1nc(-c2ccc3c(c2)OCO3)n(-c2ccc(NC(=O)CSc3ccccc3)cc2)n1`, the Potency entry in [9] was “inactive”.

As to `CNC(=O)c1ccc(N2C(=S)N(c3ccc(C#N)c(C(F)(F)F)c3)C(=O)C2(C)C)cc1F`, the Potency entry in [9] was “inactive”.

In the case of `Cc1ccccc1C(OCCN(C)C)c1ccccc1` (stereo not given), the activation in [1] was -4.64%; in [2], 2.9%; in assay [3], 0.382%. In assay [4], the max response is -4.12%.

In the case of `CC(=O)Oc1ccccc1C(=O)O`, the activation in assay [1] is -2.89% and -7.19% and 1.5%; in [2] it was -1.39% and 0.118% and -2.43%; in assay [3] it was 0.977% and -1.01% and -0.15%. The compound was called inactive in [5], in [6], in assay [10] and in [8]. Further, the max response in [4] was -3.17% and 6.24% and -1.09%.

Take `Nc1cccc(S(=O)(=O)N2CCCN(S(=O)(=O)c3ccc4c(c3)OCCO4)CC2)c1`: the Potency entry in assay [9] was “inactive”.

Take `O=C1CCC(N2C(=O)c3ccccc3C2=O)C(=O)N1` (stereo not given): the activation in assay [1] is -2.08%; in assay [2], -0.119%; in assay [3], -0.0215%. In addition, the max response in assay [4] was -0.602%.

In the case of `NC[C@H](O)c1ccc(O)c(O)c1`, in [3], the activation is 0.207%. Moreover, in assay [4], the max response was -1.8%.

For the compound `Cc1cc2c(C(C)C)c(O)c(O)c(C=O)c2c(O)c1-c1c(C)cc2c(C(C)C)c(O)c(O)c(C=O)c2c1O`, the activation in assay [3] was -3.15%.

With `CCCC(CCC)C(=O)O`, the activation in assay [2] was 0.312% and -3.31% and -0.945%. Also, the result in assay [10] and in assay [7] was inactive.

`C[C@]12CCC(=O)C=C1CC[C@@H]1[C@@H]2[C@@H](O)C[C@@]2(C)[C@H]1CC[C@]2(O)C(=O)CO`: the activation is -2.01% in assay [2] and -1.47% in [3]. Further, the max response in [4] was -0.295%. The Potency result in assay [9] is “inactive”.

With `C[C@]1(c2nc3c(C(N)=O)cccc3[nH]2)CCCN1`, the Potency result in assay [9] is “inactive”.

As to `O=NN(CCCl)C(=O)NCCCl`, the activation was 14.7% in assay [1], -1.3% in assay [2] and 0.58% in [3]. In assay [4], the max response was -2.23%.

Consider `COc1cc(Nc2ncc3c(n2)-c2ccc(Cl)cc2C(c2c(F)cccc2OC)=NC3)ccc1C(=O)O`, for which the Potency in assay [9] is 21.8 nM (active).

As for `CC[C@H](Nc1ncnc2nc[nH]c12)c1nc2cccc(F)c2c(=O)n1-c1ccccc1`, the Potency result in assay [9] is “inactive”.

As to `NC(N)=NC(=O)c1nc(Cl)c(N)nc1N`, the activation in assay [1] was -2.4%; in [2], -0.363%; in assay [3] it was 6.31%. In addition, the outcome in assay [10] and in assay [8] was inactive. For the same compound, the max response in assay [4] is -5.82%. Besides, the Potency entry in assay [9] is “inactive”.

On to `S=C(NCc1ccc2c(c1)OCO2)N1CCN(c2ncnc3c2oc2ccccc23)CC1`, for which the Potency entry in [9] is “inactive”.

For `CCOc1cc(C=C2C(=O)N(c3ccccc3)N=C2C)cc(Cl)c1OCC(=O)OC`, the Potency result in assay [9] was “inactive”.

`CNC[C@H](O)c1cccc(O)c1`: the activation was -0.433% in assay [2] and -0.659% in assay [3]. Moreover, in [4], the max response was -0.749%.

With `CCn1c(-c2nonc2N)nc2cnc(Oc3cccc(NC(=O)c4ccc(OCCN5CCOCC5)cc4)c3)cc21`, the Potency result in assay [9] is “inactive”.

Consider `O=c1[nH]cnc2[nH]ncc12`, for which the results for the activation in assay [2] and in assay [3] were 1.17% and -0.722%, respectively. Further, the outcome in [10] and in [8] was inactive. Moreover, in assay [4], the max response was -0.201%.

These data come from PubChem BioAssay (NCATS).
